Common to all, as to experiment: DAPPL (digital affinity profiling via proximity ligation, sequencing); 10 mM Tris-HCl pH 7.5, 50 mM NaCl, 1 mM DTT, 4% glycerol, room temperature, 30 min; GST-TFs on glutathione beads, 16-mer random dsDNA library, 0.1% formaldehyde crosslink after washing; high values mean tight binding
In one test the target is T1, FLI1 (Homo sapiens, UniProt Q01543 1-452).
T1 sequence: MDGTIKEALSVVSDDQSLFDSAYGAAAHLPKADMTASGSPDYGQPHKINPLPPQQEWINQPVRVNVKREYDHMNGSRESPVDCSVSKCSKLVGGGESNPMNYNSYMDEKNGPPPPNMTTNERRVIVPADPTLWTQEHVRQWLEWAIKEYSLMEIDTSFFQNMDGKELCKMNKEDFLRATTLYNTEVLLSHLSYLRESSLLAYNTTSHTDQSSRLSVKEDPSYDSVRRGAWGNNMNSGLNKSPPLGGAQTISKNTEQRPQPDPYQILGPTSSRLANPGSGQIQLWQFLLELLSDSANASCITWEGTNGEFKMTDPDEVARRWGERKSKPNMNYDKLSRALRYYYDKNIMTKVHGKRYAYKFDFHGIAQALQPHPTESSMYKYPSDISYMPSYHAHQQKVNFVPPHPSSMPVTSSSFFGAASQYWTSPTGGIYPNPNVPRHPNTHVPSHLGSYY
The note with it: protein: recombinant; tags: N-terminal GST; dsDNA, one strand shown. Put shortly:
(§1)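 Beads coated with glutathione captured GST-fused human transcription factors that had been expressed in yeast, and the factors were then given DNA barcodes and pooled with a tag-only sample. The pools were incubated with 200 nmole of a random double-stranded 16-mer DNA library in Tris/NaCl/DTT/glycerol buffer for 30 min at room temperature, washed, crosslinked with 0.1% formaldehyde and proximity-ligated with BsaI/T4 ligase at 37 °C for 1 h. PCR amplification and Illumina NextSeq500 sequencing came last. Binding signal is each hexamer's read frequency for a factor divided by its frequency for the tag-only sample.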

Another test deals with T2, ELK1 (Homo sapiens, UniProt P19419 1-428).
T2 sequence: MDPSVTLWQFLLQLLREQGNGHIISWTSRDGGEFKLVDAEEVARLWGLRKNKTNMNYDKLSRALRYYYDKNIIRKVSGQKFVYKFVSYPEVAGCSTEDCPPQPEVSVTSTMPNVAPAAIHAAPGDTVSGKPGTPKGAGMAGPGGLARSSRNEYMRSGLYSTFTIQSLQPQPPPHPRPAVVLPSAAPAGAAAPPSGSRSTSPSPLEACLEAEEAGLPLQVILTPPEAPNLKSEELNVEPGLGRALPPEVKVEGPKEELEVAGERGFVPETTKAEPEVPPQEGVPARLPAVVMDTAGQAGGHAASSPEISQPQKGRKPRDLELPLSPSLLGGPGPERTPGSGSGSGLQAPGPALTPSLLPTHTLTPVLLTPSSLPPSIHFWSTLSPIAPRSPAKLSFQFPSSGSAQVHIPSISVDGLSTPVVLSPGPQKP
To be noted: protein: recombinant; tags: N-terminal GST; dsDNA, one strand shown. The procedure, abridged:
as §1

The target of a further test is T3, GABPA (Homo sapiens, UniProt Q06546 1-454).
T3 sequence: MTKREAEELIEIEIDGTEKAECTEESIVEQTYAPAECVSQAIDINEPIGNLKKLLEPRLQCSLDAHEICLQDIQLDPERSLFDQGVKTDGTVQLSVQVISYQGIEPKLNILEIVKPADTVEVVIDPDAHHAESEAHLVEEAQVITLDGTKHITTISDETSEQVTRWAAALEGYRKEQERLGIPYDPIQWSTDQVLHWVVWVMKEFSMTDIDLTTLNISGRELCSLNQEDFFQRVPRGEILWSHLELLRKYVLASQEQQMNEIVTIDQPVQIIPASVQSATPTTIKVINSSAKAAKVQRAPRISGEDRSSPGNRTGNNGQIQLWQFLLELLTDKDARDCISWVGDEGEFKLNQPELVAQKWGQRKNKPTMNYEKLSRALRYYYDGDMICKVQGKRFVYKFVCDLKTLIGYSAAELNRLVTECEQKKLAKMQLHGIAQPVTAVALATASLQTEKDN
The note with it: protein: recombinant; tags: N-terminal GST; dsDNA, one strand shown. Put shortly:
as §1

For the next test, the target named is ELF1 (Homo sapiens, UniProt P32519 1-619). To be noted: protein: recombinant; tags: N-terminal GST; dsDNA, one strand shown. The procedure, abridged:
as §1

The next test concerns the target T4, EHF (Homo sapiens, UniProt Q9NZC4 1-300).
T4 sequence: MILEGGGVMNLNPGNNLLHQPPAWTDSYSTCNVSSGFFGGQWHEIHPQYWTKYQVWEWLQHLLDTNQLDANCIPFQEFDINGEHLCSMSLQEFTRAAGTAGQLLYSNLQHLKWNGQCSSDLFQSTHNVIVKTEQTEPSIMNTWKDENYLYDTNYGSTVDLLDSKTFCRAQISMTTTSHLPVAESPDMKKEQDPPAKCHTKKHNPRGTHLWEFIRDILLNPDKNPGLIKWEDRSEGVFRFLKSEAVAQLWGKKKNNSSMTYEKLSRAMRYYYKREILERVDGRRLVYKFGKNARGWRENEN
To be noted: protein: recombinant; tags: N-terminal GST; dsDNA, one strand shown. The procedure, abridged:
as §1

In another test the target is SPI1 (Homo sapiens, UniProt P17947 1-270). To be noted: protein: recombinant; tags: N-terminal GST; dsDNA, one strand shown. Put shortly:
as §1

Another test concerns the target SPIB (Homo sapiens, UniProt Q01892 1-262). The note with it: protein: recombinant; tags: N-terminal GST; dsDNA, one strand shown. Put shortly:
as §1

In a further test the target is T5, ELK3 (Homo sapiens, UniProt P41970 1-407).
T5 sequence: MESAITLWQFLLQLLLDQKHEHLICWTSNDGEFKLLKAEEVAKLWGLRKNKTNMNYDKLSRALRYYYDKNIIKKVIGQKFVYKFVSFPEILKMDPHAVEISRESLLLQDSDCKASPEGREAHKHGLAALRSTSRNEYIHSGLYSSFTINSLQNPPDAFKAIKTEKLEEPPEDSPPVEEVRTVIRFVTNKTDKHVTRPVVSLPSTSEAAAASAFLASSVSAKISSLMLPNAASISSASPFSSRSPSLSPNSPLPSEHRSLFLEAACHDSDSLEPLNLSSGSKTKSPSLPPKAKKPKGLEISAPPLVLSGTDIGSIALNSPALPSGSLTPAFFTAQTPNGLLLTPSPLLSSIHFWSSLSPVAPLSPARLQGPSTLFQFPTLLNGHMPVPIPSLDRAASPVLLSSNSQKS
To be noted: protein: recombinant; tags: N-terminal GST; dsDNA, one strand shown. The procedure, abridged: as §1

The next test concerns the target T6, FEV (Homo sapiens, UniProt Q99581 1-238).
T6 sequence: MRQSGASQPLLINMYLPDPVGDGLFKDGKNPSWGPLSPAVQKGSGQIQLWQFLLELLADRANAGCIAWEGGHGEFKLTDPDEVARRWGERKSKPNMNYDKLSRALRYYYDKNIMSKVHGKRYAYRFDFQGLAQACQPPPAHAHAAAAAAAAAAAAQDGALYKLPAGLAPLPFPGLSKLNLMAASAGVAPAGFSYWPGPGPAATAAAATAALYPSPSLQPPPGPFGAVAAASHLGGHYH
The note with it: protein: recombinant; tags: N-terminal GST; dsDNA, one strand shown. The procedure, abridged:
as §1

The target in a further test is ETV5 (Homo sapiens, UniProt P41161 1-510). The note with it: protein: recombinant; tags: N-terminal GST; dsDNA, one strand shown. The procedure, abridged: as §1
Chain of ETV5 (P41161 whole entry): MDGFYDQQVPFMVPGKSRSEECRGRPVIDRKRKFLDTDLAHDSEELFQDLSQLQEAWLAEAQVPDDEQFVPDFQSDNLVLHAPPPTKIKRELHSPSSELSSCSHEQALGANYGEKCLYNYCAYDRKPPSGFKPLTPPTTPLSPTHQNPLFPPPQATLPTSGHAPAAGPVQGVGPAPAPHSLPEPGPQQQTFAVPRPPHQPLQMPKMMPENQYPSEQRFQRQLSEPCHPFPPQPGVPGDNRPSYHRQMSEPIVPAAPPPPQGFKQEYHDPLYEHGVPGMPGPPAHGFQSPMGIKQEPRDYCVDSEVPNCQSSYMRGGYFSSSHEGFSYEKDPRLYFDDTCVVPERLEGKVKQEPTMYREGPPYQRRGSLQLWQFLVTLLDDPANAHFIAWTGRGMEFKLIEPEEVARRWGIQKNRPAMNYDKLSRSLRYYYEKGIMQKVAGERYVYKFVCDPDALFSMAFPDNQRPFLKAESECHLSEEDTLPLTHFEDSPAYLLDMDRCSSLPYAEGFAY
For another test, the target named is HSF1 (Homo sapiens, UniProt Q00613 1-529). To be noted: protein: recombinant; tags: N-terminal GST; chain copies: 3; dsDNA, one strand shown. Put shortly: as §1
Chain of HSF1 (Q00613 whole entry): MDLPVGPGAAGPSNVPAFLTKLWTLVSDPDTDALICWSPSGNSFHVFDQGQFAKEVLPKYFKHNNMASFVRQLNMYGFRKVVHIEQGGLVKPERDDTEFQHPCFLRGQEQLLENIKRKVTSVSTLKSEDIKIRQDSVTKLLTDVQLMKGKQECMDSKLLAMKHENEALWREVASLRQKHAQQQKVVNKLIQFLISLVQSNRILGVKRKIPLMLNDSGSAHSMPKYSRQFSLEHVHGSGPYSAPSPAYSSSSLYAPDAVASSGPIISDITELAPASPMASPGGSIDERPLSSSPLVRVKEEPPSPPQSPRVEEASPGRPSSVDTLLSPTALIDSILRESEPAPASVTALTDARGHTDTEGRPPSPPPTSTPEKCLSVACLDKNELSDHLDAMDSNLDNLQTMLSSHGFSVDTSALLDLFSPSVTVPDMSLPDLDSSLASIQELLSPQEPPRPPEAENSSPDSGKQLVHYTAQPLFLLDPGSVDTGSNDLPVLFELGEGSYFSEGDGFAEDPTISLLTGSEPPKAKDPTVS
Another test deals with T7, SPIC (Homo sapiens, UniProt Q8N5J4 1-248).
T7 sequence: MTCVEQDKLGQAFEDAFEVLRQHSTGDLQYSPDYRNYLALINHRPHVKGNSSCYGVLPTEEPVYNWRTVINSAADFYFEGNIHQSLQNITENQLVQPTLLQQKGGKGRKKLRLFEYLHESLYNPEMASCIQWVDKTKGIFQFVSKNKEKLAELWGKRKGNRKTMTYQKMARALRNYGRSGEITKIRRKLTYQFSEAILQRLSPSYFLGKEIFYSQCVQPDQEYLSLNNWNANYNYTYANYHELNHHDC
To be noted: protein: recombinant; tags: N-terminal GST; dsDNA, one strand shown. Put shortly: as §1

The next test addresses ELF4 (Homo sapiens, UniProt Q99607 1-663). To be noted: protein: recombinant; tags: N-terminal GST; dsDNA, one strand shown. Put shortly: as §1
A further test has as its target T8, ELK4 (Homo sapiens, UniProt P28324-2 1-405).
T8 sequence: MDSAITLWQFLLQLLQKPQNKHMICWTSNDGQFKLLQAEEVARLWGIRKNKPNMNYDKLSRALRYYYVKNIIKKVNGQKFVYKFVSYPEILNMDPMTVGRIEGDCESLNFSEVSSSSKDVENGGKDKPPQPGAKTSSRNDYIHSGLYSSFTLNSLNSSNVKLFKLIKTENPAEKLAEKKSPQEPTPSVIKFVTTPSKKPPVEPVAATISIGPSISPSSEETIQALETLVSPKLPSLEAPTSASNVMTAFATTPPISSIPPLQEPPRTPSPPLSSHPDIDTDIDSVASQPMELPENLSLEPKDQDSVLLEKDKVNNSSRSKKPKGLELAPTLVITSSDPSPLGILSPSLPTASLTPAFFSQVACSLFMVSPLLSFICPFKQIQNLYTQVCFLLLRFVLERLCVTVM
The note with it: protein: recombinant; tags: N-terminal GST; dsDNA, one strand shown. The procedure, abridged:
as §1

The target of the next test is CRX (Homo sapiens, UniProt O43186 1-299). To be noted: protein: recombinant; tags: N-terminal GST; dsDNA, one strand shown. Put shortly: as §1
Chain of CRX (O43186 whole entry): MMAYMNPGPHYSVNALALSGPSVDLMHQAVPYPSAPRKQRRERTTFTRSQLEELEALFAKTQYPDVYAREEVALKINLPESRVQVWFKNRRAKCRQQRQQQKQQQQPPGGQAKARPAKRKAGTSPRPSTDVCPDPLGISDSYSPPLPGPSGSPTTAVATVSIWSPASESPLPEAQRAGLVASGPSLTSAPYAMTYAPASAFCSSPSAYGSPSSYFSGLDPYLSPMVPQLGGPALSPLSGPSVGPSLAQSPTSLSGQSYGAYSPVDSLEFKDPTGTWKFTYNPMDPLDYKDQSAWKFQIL
A further test addresses ETV1 (Homo sapiens, UniProt P50549 1-477). To be noted: protein: recombinant; tags: N-terminal GST; dsDNA, one strand shown. The procedure, abridged: as §1

This note sets out measurements from PMC7862700, “An all-to-all approach to the identification of sequence-specific readers for epigenetic DNA modifications on cytosine”.

Chain of ELF1 (P32519 whole entry): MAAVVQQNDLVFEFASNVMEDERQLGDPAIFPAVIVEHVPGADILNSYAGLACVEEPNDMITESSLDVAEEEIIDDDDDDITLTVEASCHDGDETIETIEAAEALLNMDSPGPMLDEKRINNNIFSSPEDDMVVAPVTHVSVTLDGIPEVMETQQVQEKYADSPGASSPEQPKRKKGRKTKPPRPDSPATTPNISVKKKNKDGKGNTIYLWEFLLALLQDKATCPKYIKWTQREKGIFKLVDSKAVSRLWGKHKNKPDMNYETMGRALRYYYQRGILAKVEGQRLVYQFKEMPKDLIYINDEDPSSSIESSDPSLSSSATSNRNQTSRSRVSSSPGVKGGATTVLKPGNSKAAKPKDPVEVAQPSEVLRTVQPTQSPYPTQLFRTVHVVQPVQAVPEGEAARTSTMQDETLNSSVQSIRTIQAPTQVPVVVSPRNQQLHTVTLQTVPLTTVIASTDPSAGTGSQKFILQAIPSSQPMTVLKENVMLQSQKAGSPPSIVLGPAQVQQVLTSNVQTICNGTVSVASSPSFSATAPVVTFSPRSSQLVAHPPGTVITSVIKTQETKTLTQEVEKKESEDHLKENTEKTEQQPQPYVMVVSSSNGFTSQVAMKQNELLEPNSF
Chain of SPIB (Q01892 whole entry): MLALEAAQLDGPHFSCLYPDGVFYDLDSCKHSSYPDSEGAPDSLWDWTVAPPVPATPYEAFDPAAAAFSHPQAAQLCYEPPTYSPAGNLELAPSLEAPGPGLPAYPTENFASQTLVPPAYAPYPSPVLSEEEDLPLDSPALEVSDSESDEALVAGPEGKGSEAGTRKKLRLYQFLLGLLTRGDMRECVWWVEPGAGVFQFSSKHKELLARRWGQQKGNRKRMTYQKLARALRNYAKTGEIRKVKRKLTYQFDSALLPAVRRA
Chain of ELF4 (Q99607 whole entry): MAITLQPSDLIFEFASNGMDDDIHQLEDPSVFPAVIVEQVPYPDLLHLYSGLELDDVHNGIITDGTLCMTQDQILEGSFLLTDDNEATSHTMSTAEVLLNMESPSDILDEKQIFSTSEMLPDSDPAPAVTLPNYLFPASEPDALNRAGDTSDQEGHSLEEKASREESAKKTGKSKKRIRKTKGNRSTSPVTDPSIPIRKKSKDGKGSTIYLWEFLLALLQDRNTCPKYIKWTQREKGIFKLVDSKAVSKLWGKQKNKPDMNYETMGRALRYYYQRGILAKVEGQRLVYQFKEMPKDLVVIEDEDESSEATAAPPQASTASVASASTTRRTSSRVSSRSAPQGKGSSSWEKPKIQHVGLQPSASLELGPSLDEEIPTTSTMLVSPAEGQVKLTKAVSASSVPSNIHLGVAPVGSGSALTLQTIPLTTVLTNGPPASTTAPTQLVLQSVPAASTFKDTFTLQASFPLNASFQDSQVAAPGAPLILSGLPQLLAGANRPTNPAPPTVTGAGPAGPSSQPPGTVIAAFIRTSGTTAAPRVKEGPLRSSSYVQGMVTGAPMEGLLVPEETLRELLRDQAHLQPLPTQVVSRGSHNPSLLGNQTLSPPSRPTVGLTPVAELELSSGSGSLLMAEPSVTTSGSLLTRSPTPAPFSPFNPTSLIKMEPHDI
Chain of ETV1 (P50549 whole entry): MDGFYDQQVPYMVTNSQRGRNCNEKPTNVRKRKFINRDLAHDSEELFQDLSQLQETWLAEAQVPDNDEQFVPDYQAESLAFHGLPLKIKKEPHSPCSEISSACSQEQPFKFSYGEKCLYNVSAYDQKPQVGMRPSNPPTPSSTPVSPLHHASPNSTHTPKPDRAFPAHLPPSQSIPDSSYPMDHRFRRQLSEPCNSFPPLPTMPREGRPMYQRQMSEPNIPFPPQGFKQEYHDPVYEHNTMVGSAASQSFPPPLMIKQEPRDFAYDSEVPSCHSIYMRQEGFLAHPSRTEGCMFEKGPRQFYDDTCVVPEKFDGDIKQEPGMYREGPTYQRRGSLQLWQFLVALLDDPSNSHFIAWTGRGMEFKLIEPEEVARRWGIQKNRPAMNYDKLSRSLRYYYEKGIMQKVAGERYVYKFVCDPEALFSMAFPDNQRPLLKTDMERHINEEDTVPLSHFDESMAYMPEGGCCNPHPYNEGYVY

For TGATCG, the binding signal was 1 fold enrichment (6-mer frequency, TF over GST control) in the test with FLI1; 1 fold enrichment (6-mer frequency, TF over GST control) in the test with ELK1; 1.03 fold enrichment (6-mer frequency, TF over GST control) with GABPA; 1.03 fold enrichment (6-mer frequency, TF over GST control) with ELF1; 1.13 fold enrichment (6-mer frequency, TF over GST control) in the test with EHF; 1.03 fold enrichment (6-mer frequency, TF over GST control) in the test with SPI1. For the same sequence, the binding signal was 1.12 fold enrichment (6-mer frequency, TF over GST control) in the test with SPIB; 1.17 fold enrichment (6-mer frequency, TF over GST control) with ELK3; 1.01 fold enrichment (6-mer frequency, TF over GST control) in the test with FEV; 1.03 fold enrichment (6-mer frequency, TF over GST control) with ETV5; 1.18 fold enrichment (6-mer frequency, TF over GST control) with HSF1; 1.11 fold enrichment (6-mer frequency, TF over GST control) in the test with SPIC. Besides, the binding signal in the test with ELF4 was 1.05 fold enrichment (6-mer frequency, TF over GST control); in the test with ELK4, 1.13 fold enrichment (6-mer frequency, TF over GST control); in the test with CRX, 1.21 fold enrichment (6-mer frequency, TF over GST control); with ETV1, 1.09 fold enrichment (6-mer frequency, TF over GST control).
